Reference: the supplement of paper PMC4022240
± gives the standard deviation.

How the values were obtained:
Experiment in all cases: peptide microarray binding signal (635 nm), min-max normalized on array (fraction of array maximum); higher = stronger binding
[1] = target: T1, HaloTag-ATRX ADD domain (163-292)
T1 chain: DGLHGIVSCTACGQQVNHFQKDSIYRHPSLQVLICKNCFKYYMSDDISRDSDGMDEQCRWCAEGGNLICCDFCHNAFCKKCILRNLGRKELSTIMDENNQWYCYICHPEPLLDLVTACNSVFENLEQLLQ
Method in brief: (§1)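 Arrays carried histone 13-mer peptide–cellulose conjugates printed in triplicate on nitrocellulose alongside a Cy3 tracer. After overnight blocking at 4°C, they were incubated for 1 h at 4°C with biotin-labelled HaloTag reader fusions (10 nM to 1 μM) plus streptavidin-Alexa Fluor 647, or with rabbit histone antibodies (1:10,000 to 1:2,000) plus anti-rabbit Alexa 647. Scanning on an Axon GenePix 4000B used 635 nm for signal and 532 nm for misprints. The binding signal reported is each triplicate's mean spot intensity after per-library min-max scaling.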

[2] = target: HaloTag-ING2 PHD (mouse Ing2 200-280)
Method in brief: as §1

[3] = target: anti-H3K4me3 antibody ab8580
Method in brief: as §1

[4] = target: anti-H3K9me3 antibody ab8898
Method in brief: as §1

[5] = peptide region: H3 50-62, binder concentration: 1:2,000 dilution
[6] = peptide region: H3 50-62, binder concentration: 1:10,000 dilution
[7] = peptide region: H3 73-85, peptide modifications: H3K79me2 H3T80ph, binder concentration: 1:2,000 dilution
[8] = peptide region: H3 73-85, peptide modifications: H3K79me2 H3T80ph, binder concentration: 1:10,000 dilution
[9] = peptide region: H3 73-85, peptide modifications: H3K79ac H3T80ph, binder concentration: 1:2,000 dilution
[10] = peptide region: H3 73-85, peptide modifications: H3K79ac H3T80ph, binder concentration: 1:10,000 dilution
[11] = peptide region: H3 50-62, peptide modifications: H3T58ph, binder concentration: 1:2,000 dilution
[12] = peptide region: H3 50-62, peptide modifications: H3T58ph, binder concentration: 1:10,000 dilution
[13] = peptide region: H3 50-62, peptide modifications: H3K56me2 H3S57ph, binder concentration: 1:2,000 dilution
[14] = peptide region: H3 50-62, peptide modifications: H3K56me2 H3S57ph, binder concentration: 1:10,000 dilution
[15] = peptide region: H3 73-85, peptide modifications: H3K79ac, binder concentration: 1:2,000 dilution
[16] = peptide region: H3 73-85, peptide modifications: H3K79ac, binder concentration: 1:10,000 dilution
[17] = peptide region: H3 50-62, peptide modifications: H3S57ph, binder concentration: 1:2,000 dilution
[18] = peptide region: H3 50-62, peptide modifications: H3S57ph, binder concentration: 1:10,000 dilution
[19] = peptide region: H3 73-85, peptide modifications: H3K79me2, binder concentration: 1:2,000 dilution
[20] = peptide region: H3 73-85, peptide modifications: H3K79me2, binder concentration: 1:10,000 dilution
[21] = peptide region: H3 50-62, peptide modifications: H3K56me3, binder concentration: 1:2,000 dilution
[22] = peptide region: H3 50-62, peptide modifications: H3K56me3, binder concentration: 1:10,000 dilution
[23] = peptide region: H3 50-62, peptide modifications: H3K56me3 H3T58ph, binder concentration: 1:2,000 dilution
[24] = peptide region: H3 50-62, peptide modifications: H3K56me3 H3T58ph, binder concentration: 1:10,000 dilution

## EIRRYQKSTELLI [H3 50-62 E I R R Y Q K S T E L L I]
[1]; peptide region: H3 50-62, binder concentration: 50 nM
  peptide microarray binding signal: 0.00599 ± 0.00033
[1]; peptide region: H3 50-62, binder concentration: 500 nM
  peptide microarray binding signal: 0.0144 ± 0.00044
[2]; peptide region: H3 50-62, binder concentration: 10 nM
  peptide microarray binding signal: 0.00859 ± 0.00029
[2]; peptide region: H3 50-62, binder concentration: 100 nM
  peptide microarray binding signal: 0.00149 ± 5.6e-05
[3]; [5]
  peptide microarray binding signal: 0.00017 ± 3.2e-06
[3]; [6]
  peptide microarray binding signal: 0.00514 ± 0.0014
[4]; [5]
  peptide microarray binding signal: 0.00299 ± 0.00025
[4]; [6]
  peptide microarray binding signal: 0.00288 ± 7.4e-05

## EIAQDFKTDLRFQ [H3 73-85 E I A Q D F Kme2 Tph D L R F Q]
[1]; peptide region: H3 73-85, peptide modifications: H3K79me2 H3T80ph, binder concentration: 50 nM
  peptide microarray binding signal: 0.00103 ± 3.4e-05
[1]; peptide region: H3 73-85, peptide modifications: H3K79me2 H3T80ph, binder concentration: 500 nM
  peptide microarray binding signal: 0.000714 ± 1.2e-05
[2]; peptide region: H3 73-85, peptide modifications: H3K79me2 H3T80ph, binder concentration: 10 nM
  peptide microarray binding signal: 0.002089 ± 1.2e-05
[2]; peptide region: H3 73-85, peptide modifications: H3K79me2 H3T80ph, binder concentration: 100 nM
  peptide microarray binding signal: 0.000992 ± 1.1e-05
[3]; [7]
  peptide microarray binding signal: 0.000283 ± 5.1e-06
[3]; [8]
  peptide microarray binding signal: 0.000799 ± 5.8e-05
[4]; [7]
  peptide microarray binding signal: 0.000438 ± 1.8e-05
[4]; [8]
  peptide microarray binding signal: 0.000634

## EIAQDFKTDLRFQ [H3 73-85 E I A Q D F Kac Tph D L R F Q]
[1]; peptide region: H3 73-85, peptide modifications: H3K79ac H3T80ph, binder concentration: 50 nM
  peptide microarray binding signal: 0.000721 ± 1.1e-05
[1]; peptide region: H3 73-85, peptide modifications: H3K79ac H3T80ph, binder concentration: 500 nM
  peptide microarray binding signal: 0.00171 ± 4.6e-05
[2]; peptide region: H3 73-85, peptide modifications: H3K79ac H3T80ph, binder concentration: 10 nM
  peptide microarray binding signal: 0.00221 ± 4.4e-05
[2]; peptide region: H3 73-85, peptide modifications: H3K79ac H3T80ph, binder concentration: 100 nM
  peptide microarray binding signal: 0.000638 ± 7.1e-06
[3]; [9]
  peptide microarray binding signal: 0.000491 ± 2.4e-05
[3]; [10]
  peptide microarray binding signal: 0.000628 ± 1.8e-05
[4]; [9]
  peptide microarray binding signal: 0.000951 ± 3.6e-05
[4]; [10]
  peptide microarray binding signal: 0.000865 ± 1.8e-05

## EIRRYQKSTELLI [H3 50-62 E I R R Y Q K S Tph E L L I]
[1]; peptide region: H3 50-62, peptide modifications: H3T58ph, binder concentration: 50 nM
  peptide microarray binding signal: 0.000784 ± 1.1e-05
[1]; peptide region: H3 50-62, peptide modifications: H3T58ph, binder concentration: 500 nM
  peptide microarray binding signal: 0.00119 ± 3e-05
[2]; peptide region: H3 50-62, peptide modifications: H3T58ph, binder concentration: 10 nM
  peptide microarray binding signal: 0.00209 ± 3.2e-05
[2]; peptide region: H3 50-62, peptide modifications: H3T58ph, binder concentration: 100 nM
  peptide microarray binding signal: 0.000425 ± 4.9e-06
[3]; [11]
  peptide microarray binding signal: 0.000151 ± 3.3e-06
[3]; [12]
  peptide microarray binding signal: 0.000114 ± 1.3e-06
[4]; [11]
  peptide microarray binding signal: 0.0006041 ± 5.5e-06
[4]; [12]
  peptide microarray binding signal: 0.000519 ± 5.6e-06

## EIRRYQKSTELLI [H3 50-62 E I R R Y Q Kme2 Sph T E L L I]
[1]; peptide region: H3 50-62, peptide modifications: H3K56me2 H3S57ph, binder concentration: 50 nM
  peptide microarray binding signal: 0.00113 ± 1.5e-05
[1]; peptide region: H3 50-62, peptide modifications: H3K56me2 H3S57ph, binder concentration: 500 nM
  peptide microarray binding signal: 0.00124 ± 2.3e-05
[2]; peptide region: H3 50-62, peptide modifications: H3K56me2 H3S57ph, binder concentration: 10 nM
  peptide microarray binding signal: 0.00269 ± 0.00012
[2]; peptide region: H3 50-62, peptide modifications: H3K56me2 H3S57ph, binder concentration: 100 nM
  peptide microarray binding signal: 0.00128 ± 1.3e-05
[3]; [13]
  peptide microarray binding signal: 0.000378 ± 3.9e-06
[3]; [14]
  peptide microarray binding signal: 0.000342 ± 3.8e-06
[4]; [13]
  peptide microarray binding signal: 0.000725 ± 3.3e-05
[4]; [14]
  peptide microarray binding signal: 0.000634 ± 1.2e-05

## EIAQDFKTDLRFQ [H3 73-85 E I A Q D F Kac T D L R F Q]
[1]; peptide region: H3 73-85, peptide modifications: H3K79ac, binder concentration: 50 nM
  peptide microarray binding signal: 0.003981 ± 1.6e-05
[1]; peptide region: H3 73-85, peptide modifications: H3K79ac, binder concentration: 500 nM
  peptide microarray binding signal: 0.0121 ± 0.0025
[2]; peptide region: H3 73-85, peptide modifications: H3K79ac, binder concentration: 10 nM
  peptide microarray binding signal: 0.00537 ± 0.00042
[2]; peptide region: H3 73-85, peptide modifications: H3K79ac, binder concentration: 100 nM
  peptide microarray binding signal: 0.00298 ± 0.00043
[3]; [15]
  peptide microarray binding signal: 0.00166 ± 0.00016
[3]; [16]
  peptide microarray binding signal: 0.00428 ± 0.00088
[4]; [15]
  peptide microarray binding signal: 0.0114 ± 0.0038
[4]; [16]
  peptide microarray binding signal: 0.0106 ± 0.0027

## EIRRYQKSTELLI [H3 50-62 E I R R Y Q K Sph T E L L I]
[1]; peptide region: H3 50-62, peptide modifications: H3S57ph, binder concentration: 50 nM
  peptide microarray binding signal: 0.000878 ± 5.7e-05
[1]; peptide region: H3 50-62, peptide modifications: H3S57ph, binder concentration: 500 nM
  peptide microarray binding signal: 0.00167 ± 0.00017
[2]; peptide region: H3 50-62, peptide modifications: H3S57ph, binder concentration: 10 nM
  peptide microarray binding signal: 0.00179 ± 2.8e-05
[2]; peptide region: H3 50-62, peptide modifications: H3S57ph, binder concentration: 100 nM
  peptide microarray binding signal: 0.00085 ± 3.4e-05
[3]; [17]
  peptide microarray binding signal: 0.000132 ± 5.8e-06
[3]; [18]
  peptide microarray binding signal: 0.000228 ± 4.4e-06
[4]; [17]
  peptide microarray binding signal: 0.000755 ± 0.00012
[4]; [18]
  peptide microarray binding signal: 0.000461 ± 8.7e-06

## EIAQDFKTDLRFQ [H3 73-85 E I A Q D F Kme2 T D L R F Q]
[1]; peptide region: H3 73-85, peptide modifications: H3K79me2, binder concentration: 50 nM
  peptide microarray binding signal: 0.002539 ± 2.2e-05
[1]; peptide region: H3 73-85, peptide modifications: H3K79me2, binder concentration: 500 nM
  peptide microarray binding signal: 0.00633 ± 0.00033
[2]; peptide region: H3 73-85, peptide modifications: H3K79me2, binder concentration: 10 nM
  peptide microarray binding signal: 0.00281 ± 3.1e-05
[2]; peptide region: H3 73-85, peptide modifications: H3K79me2, binder concentration: 100 nM
  peptide microarray binding signal: 0.00376 ± 0.00014
[3]; [19]
  peptide microarray binding signal: 0.00106 ± 6.2e-05
[3]; [20]
  peptide microarray binding signal: 0.00097 ± 2e-05
[4]; [19]
  peptide microarray binding signal: 0.0117 ± 0.004
[4]; [20]
  peptide microarray binding signal: 0.00709 ± 0.00024

## EIRRYQKSTELLI [H3 50-62 E I R R Y Q Kme3 S T E L L I]
[1]; peptide region: H3 50-62, peptide modifications: H3K56me3, binder concentration: 50 nM
  peptide microarray binding signal: 0.00232 ± 0.0002
[1]; peptide region: H3 50-62, peptide modifications: H3K56me3, binder concentration: 500 nM
  peptide microarray binding signal: 0.0019 ± 6e-05
[2]; peptide region: H3 50-62, peptide modifications: H3K56me3, binder concentration: 10 nM
  peptide microarray binding signal: 0.00233 ± 2.7e-05
[2]; peptide region: H3 50-62, peptide modifications: H3K56me3, binder concentration: 100 nM
  peptide microarray binding signal: 0.002268 ± 2.2e-05
[3]; [21]
  peptide microarray binding signal: 0.00259 ± 0.0002
[3]; [22]
  peptide microarray binding signal: 0.00108 ± 3.8e-05
[4]; [21]
  peptide microarray binding signal: 0.0209 ± 0.0092
[4]; [22]
  peptide microarray binding signal: 0.00986 ± 0.0031

## EIRRYQKSTELLI [H3 50-62 E I R R Y Q Kme3 S Tph E L L I]
[1]; peptide region: H3 50-62, peptide modifications: H3K56me3 H3T58ph, binder concentration: 50 nM
  peptide microarray binding signal: 0.0015 ± 4e-05
[1]; peptide region: H3 50-62, peptide modifications: H3K56me3 H3T58ph, binder concentration: 500 nM
  peptide microarray binding signal: 0.00129 ± 3.6e-05
[2]; peptide region: H3 50-62, peptide modifications: H3K56me3 H3T58ph, binder concentration: 10 nM
  peptide microarray binding signal: 0.00281 ± 8.3e-05
[2]; peptide region: H3 50-62, peptide modifications: H3K56me3 H3T58ph, binder concentration: 100 nM
  peptide microarray binding signal: 0.0017 ± 4.6e-05
[3]; [23]
  peptide microarray binding signal: 0.00109 ± 3.3e-05
[3]; [24]
  peptide microarray binding signal: 0.000799 ± 2.2e-05
[4]; [23]
  peptide microarray binding signal: 0.00261 ± 0.0003
[4]; [24]
  peptide microarray binding signal: 0.001211 ± 1.2e-05
